According to publication PMC7862700, “An all-to-all approach to the identification of sequence-specific readers for epigenetic DNA modifications on cytosine”:

Key:
Test in all cases: DAPPL (digital affinity profiling via proximity ligation, sequencing); 10 mM Tris-HCl pH 7.5, 50 mM NaCl, 1 mM DTT, 4% glycerol, room temperature, 30 min; GST-TFs on glutathione beads, 16-mer random dsDNA library, 0.1% formaldehyde crosslink after washing; high values mean tight binding
FLI1 = target: T1, FLI1 (Homo sapiens, UniProt Q01543 1-452); details: protein: recombinant; tags: N-terminal GST; dsDNA, one strand shown
T1 sequence: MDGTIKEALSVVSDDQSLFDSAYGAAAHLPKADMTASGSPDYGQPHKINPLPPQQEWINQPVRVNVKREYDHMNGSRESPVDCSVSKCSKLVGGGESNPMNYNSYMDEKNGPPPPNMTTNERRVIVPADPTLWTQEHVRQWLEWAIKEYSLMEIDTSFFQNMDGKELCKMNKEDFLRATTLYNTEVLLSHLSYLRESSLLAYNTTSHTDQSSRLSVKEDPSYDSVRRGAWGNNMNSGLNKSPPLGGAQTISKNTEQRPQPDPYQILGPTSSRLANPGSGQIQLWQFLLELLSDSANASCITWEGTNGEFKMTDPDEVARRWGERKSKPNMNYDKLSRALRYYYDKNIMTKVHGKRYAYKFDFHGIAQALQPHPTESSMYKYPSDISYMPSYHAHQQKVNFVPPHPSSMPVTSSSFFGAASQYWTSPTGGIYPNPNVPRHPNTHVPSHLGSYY
In short: (§1)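 GST fusions of human transcription factors were expressed in yeast and captured with glutathione beads. Once given DNA barcodes and pooled alongside a tag-only sample, they were incubated for 30 min at room temperature with 200 nmole of a random double-stranded 16-mer DNA library in Tris/NaCl/DTT/glycerol buffer, then washed, crosslinked (0.1% formaldehyde), proximity-ligated, PCR-amplified and sequenced on an Illumina NextSeq500. The binding signal of each hexamer is its read frequency for a factor divided by its frequency for the tag-only sample.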

ELK1 = target: T2, ELK1 (Homo sapiens, UniProt P19419 1-428); details: protein: recombinant; tags: N-terminal GST; dsDNA, one strand shown
T2 sequence: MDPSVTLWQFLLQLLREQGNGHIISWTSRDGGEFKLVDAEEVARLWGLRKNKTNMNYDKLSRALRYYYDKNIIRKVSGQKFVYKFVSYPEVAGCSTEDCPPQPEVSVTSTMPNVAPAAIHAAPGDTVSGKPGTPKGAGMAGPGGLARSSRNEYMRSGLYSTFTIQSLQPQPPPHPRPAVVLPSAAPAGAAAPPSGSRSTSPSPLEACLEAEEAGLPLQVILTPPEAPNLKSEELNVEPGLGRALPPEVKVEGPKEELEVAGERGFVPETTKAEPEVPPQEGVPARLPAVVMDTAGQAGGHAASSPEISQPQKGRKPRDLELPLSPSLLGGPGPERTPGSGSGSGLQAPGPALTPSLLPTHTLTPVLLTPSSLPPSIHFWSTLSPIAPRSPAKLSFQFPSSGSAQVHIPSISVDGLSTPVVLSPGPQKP
In short: as §1

GABPA = target: T3, GABPA (Homo sapiens, UniProt Q06546 1-454); details: protein: recombinant; tags: N-terminal GST; dsDNA, one strand shown
T3 sequence: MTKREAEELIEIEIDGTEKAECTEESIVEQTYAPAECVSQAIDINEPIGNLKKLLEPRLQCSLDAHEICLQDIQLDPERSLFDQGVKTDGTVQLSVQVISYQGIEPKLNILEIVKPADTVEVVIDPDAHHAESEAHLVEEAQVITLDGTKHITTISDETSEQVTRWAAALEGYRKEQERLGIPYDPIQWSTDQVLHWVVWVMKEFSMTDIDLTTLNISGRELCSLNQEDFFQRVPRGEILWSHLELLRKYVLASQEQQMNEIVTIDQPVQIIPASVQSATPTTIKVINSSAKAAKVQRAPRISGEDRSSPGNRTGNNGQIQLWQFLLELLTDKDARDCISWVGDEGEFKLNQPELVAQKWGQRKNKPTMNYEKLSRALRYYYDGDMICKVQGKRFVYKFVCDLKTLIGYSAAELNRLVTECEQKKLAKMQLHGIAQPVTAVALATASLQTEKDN
In short: as §1

ERG = target: T4, ERG (Homo sapiens, UniProt P11308 1-479); details: protein: recombinant; tags: N-terminal GST; dsDNA, one strand shown
T4 sequence: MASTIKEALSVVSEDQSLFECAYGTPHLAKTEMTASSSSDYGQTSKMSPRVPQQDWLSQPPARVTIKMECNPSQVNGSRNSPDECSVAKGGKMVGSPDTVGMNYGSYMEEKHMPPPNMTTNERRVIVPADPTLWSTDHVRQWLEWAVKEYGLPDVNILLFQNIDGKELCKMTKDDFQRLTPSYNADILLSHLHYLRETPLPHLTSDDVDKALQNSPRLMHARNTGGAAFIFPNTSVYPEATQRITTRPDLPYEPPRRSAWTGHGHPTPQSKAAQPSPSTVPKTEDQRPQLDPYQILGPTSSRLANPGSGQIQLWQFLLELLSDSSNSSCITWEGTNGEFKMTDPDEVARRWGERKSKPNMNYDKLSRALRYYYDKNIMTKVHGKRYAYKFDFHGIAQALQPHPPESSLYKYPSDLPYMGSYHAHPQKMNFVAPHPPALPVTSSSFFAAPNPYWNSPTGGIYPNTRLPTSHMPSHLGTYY
In short: as §1

ELF1 = ELF1 (Homo sapiens, UniProt P32519 1-619); details: protein: recombinant; tags: N-terminal GST; dsDNA, one strand shown
ELF1, sequence (P32519 whole entry): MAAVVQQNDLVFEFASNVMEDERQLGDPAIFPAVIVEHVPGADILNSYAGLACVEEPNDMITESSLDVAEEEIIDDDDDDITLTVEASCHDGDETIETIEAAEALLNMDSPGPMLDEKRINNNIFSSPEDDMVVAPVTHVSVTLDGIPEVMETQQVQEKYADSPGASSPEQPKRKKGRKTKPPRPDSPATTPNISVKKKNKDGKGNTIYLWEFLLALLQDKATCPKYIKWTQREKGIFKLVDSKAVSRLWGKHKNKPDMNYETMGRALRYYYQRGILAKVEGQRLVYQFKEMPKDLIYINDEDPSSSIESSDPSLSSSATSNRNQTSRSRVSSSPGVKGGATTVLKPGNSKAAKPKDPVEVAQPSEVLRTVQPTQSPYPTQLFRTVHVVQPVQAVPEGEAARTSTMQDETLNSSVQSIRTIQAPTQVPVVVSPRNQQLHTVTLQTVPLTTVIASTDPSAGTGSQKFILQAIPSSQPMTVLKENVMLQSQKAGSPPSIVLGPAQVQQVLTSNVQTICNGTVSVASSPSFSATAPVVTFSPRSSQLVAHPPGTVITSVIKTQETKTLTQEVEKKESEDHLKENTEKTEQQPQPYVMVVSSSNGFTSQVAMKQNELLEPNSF
In short: as §1

EHF = target: T5, EHF (Homo sapiens, UniProt Q9NZC4 1-300); details: protein: recombinant; tags: N-terminal GST; dsDNA, one strand shown
T5 sequence: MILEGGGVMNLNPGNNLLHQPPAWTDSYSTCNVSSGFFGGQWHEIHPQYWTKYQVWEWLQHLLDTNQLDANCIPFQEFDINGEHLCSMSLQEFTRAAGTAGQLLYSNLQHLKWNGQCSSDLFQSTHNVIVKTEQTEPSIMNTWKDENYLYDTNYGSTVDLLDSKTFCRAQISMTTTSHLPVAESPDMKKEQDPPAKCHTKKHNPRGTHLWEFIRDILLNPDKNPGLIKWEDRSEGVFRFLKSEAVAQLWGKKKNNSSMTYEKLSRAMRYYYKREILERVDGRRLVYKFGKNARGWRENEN
In short: as §1

SPI1 = SPI1 (Homo sapiens, UniProt P17947 1-270); details: protein: recombinant; tags: N-terminal GST; dsDNA, one strand shown
In short: as §1

SPIB = SPIB (Homo sapiens, UniProt Q01892 1-262); details: protein: recombinant; tags: N-terminal GST; dsDNA, one strand shown
SPIB, sequence (Q01892 whole entry): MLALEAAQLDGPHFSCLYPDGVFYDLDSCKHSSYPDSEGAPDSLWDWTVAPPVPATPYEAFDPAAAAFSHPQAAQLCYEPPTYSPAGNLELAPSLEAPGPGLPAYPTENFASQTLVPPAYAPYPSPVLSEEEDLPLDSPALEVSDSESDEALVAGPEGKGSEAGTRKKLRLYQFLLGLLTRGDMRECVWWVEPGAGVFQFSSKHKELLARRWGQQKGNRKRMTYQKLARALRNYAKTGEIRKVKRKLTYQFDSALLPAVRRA
In short: as §1

ELK3 = target: T6, ELK3 (Homo sapiens, UniProt P41970 1-407); details: protein: recombinant; tags: N-terminal GST; dsDNA, one strand shown
T6 sequence: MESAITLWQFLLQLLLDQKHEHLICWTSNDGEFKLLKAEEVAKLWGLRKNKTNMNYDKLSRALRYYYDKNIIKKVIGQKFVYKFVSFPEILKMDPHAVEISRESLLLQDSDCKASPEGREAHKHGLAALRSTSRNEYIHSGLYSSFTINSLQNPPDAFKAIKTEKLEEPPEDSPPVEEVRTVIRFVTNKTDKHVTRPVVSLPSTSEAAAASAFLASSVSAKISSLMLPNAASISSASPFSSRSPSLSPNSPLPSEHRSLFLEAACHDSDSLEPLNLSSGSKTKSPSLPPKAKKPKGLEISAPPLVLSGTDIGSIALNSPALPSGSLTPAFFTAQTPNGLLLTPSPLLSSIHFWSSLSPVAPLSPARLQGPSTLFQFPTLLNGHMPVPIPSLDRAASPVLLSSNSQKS
In short: as §1

FEV = target: T7, FEV (Homo sapiens, UniProt Q99581 1-238); details: protein: recombinant; tags: N-terminal GST; dsDNA, one strand shown
T7 sequence: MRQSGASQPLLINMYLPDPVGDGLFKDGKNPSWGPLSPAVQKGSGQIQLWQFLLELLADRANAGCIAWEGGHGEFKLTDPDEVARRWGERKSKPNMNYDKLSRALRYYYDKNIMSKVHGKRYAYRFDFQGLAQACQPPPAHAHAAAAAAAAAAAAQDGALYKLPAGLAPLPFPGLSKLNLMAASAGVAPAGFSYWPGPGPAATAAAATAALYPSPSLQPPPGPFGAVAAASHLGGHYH
In short: as §1

ETV5 = ETV5 (Homo sapiens, UniProt P41161 1-510); details: protein: recombinant; tags: N-terminal GST; dsDNA, one strand shown
ETV5, sequence (P41161 whole entry): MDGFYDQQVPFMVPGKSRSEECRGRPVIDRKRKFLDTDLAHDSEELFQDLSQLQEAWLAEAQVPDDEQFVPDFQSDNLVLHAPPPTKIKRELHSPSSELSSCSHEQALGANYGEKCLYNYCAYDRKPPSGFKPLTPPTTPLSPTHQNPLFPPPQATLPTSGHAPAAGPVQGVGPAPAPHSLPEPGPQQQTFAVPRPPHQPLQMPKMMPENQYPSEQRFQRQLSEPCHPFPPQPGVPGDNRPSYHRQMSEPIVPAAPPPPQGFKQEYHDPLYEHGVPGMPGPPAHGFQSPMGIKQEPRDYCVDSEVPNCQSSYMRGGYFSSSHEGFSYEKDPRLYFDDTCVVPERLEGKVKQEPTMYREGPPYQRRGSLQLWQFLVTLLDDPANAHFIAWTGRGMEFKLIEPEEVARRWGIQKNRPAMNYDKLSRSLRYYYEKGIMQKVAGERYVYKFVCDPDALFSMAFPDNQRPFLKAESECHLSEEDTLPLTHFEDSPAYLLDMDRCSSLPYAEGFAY
In short: as §1

HSF1 = HSF1 (Homo sapiens, UniProt Q00613 1-529); details: protein: recombinant; tags: N-terminal GST; chain copies: 3; dsDNA, one strand shown
HSF1, sequence (Q00613 whole entry): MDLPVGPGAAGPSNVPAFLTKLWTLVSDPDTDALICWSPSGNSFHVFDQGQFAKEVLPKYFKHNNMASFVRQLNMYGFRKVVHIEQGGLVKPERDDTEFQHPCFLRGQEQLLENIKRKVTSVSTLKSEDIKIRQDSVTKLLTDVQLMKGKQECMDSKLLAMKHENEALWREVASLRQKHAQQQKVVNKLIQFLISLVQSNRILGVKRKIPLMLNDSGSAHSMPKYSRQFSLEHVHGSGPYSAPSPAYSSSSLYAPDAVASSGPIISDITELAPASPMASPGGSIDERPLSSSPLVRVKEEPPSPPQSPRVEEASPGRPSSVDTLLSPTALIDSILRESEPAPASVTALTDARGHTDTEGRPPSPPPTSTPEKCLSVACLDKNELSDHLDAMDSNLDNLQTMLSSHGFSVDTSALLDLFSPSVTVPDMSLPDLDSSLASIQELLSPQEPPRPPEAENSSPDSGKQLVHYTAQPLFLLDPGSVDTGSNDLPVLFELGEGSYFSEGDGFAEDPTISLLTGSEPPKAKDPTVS
In short: as §1

SPIC = target: T8, SPIC (Homo sapiens, UniProt Q8N5J4 1-248); details: protein: recombinant; tags: N-terminal GST; dsDNA, one strand shown
T8 sequence: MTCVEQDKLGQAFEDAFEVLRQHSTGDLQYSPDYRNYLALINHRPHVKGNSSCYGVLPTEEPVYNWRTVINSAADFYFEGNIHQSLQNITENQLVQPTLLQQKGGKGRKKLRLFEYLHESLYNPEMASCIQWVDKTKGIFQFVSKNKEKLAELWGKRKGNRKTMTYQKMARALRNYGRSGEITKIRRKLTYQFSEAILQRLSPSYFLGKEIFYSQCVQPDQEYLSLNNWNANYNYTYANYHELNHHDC
In short: as §1

ELF4 = ELF4 (Homo sapiens, UniProt Q99607 1-663); details: protein: recombinant; tags: N-terminal GST; dsDNA, one strand shown
ELF4, sequence (Q99607 whole entry): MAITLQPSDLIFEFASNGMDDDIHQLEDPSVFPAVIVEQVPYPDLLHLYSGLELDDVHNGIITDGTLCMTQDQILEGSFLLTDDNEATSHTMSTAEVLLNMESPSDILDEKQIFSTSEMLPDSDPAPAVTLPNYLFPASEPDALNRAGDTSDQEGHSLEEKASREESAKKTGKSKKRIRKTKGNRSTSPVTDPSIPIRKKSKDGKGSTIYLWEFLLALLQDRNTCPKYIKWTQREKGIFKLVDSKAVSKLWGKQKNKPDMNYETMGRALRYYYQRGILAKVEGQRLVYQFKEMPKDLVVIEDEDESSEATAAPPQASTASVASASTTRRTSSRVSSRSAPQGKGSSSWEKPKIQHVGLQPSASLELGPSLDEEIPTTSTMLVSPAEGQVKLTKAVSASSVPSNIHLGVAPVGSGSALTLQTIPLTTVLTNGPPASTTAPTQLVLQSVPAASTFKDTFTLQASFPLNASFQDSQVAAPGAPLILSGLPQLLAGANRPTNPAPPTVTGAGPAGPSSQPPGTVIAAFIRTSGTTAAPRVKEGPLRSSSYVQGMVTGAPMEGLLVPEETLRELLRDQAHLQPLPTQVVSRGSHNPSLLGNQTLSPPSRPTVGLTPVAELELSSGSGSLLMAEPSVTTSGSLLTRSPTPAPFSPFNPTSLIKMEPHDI
In short: as §1

ELK4 = target: T9, ELK4 (Homo sapiens, UniProt P28324-2 1-405); details: protein: recombinant; tags: N-terminal GST; dsDNA, one strand shown
T9 sequence: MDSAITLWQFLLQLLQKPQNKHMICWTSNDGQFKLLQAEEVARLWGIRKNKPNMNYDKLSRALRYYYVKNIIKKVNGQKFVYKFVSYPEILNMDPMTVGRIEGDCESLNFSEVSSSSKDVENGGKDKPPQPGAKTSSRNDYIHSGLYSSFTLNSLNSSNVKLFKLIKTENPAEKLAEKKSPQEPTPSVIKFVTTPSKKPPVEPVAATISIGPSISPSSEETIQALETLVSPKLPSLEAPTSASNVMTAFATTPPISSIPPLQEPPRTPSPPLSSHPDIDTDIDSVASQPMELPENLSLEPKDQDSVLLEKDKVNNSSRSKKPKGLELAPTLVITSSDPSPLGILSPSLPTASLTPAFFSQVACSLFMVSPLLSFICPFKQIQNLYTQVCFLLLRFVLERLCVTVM
In short: as §1

ETV2 = target: T10, ETV2 (Homo sapiens, UniProt O00321 1-342); details: protein: recombinant; tags: N-terminal GST; dsDNA, one strand shown
T10 sequence: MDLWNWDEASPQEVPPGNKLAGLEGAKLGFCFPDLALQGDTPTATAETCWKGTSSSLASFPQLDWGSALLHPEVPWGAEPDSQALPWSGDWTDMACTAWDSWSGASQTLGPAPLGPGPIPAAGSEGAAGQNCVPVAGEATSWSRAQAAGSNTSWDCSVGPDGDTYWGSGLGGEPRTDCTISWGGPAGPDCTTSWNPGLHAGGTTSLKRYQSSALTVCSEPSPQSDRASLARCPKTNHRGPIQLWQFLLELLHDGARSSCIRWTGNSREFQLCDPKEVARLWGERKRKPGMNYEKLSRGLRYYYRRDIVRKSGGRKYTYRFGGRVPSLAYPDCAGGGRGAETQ
In short: as §1

ELF3 = target: T11, ELF3 (Homo sapiens, UniProt P78545 1-371); details: protein: recombinant; tags: N-terminal GST; dsDNA, one strand shown
T11 sequence: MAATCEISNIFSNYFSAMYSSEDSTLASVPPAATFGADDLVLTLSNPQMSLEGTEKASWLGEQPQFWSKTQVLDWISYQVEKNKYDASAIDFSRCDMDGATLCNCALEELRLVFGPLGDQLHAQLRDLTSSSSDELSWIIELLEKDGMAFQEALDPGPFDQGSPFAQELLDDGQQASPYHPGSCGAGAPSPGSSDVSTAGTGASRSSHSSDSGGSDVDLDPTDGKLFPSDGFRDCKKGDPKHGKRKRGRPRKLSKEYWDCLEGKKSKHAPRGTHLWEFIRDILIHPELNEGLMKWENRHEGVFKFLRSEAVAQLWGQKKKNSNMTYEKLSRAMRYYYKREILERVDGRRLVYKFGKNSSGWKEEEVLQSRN
In short: as §1

CRX = CRX (Homo sapiens, UniProt O43186 1-299); details: protein: recombinant; tags: N-terminal GST; dsDNA, one strand shown
CRX, sequence (O43186 whole entry): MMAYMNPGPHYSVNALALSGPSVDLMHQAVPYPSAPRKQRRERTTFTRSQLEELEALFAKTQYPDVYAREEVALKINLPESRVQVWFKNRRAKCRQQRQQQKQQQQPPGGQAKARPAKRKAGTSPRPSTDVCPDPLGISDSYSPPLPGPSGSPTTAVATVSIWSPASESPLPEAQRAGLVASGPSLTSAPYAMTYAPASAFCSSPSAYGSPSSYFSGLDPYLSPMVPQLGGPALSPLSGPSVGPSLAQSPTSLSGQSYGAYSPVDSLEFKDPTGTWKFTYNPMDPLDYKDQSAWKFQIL
In short: as §1

ETV1 = ETV1 (Homo sapiens, UniProt P50549 1-477); details: protein: recombinant; tags: N-terminal GST; dsDNA, one strand shown
ETV1, sequence (P50549 whole entry): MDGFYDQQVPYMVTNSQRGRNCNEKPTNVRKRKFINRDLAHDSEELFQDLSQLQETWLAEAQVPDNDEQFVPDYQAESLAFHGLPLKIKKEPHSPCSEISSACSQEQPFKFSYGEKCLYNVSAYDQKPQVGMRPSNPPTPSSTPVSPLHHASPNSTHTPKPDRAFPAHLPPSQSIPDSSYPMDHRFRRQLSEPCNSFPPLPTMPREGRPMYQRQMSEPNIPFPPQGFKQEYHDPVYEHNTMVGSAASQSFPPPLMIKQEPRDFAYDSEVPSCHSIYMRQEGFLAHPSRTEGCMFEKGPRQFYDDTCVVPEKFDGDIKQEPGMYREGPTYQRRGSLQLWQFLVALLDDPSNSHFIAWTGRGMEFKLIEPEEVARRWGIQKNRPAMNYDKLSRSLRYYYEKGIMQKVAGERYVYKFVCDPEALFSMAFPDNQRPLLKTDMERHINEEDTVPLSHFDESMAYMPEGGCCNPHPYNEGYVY
In short: as §1

Q: How did the binding signal (FLI1) turn out when TTAGTT was run?
A: 1.36 fold enrichment (6-mer frequency, TF over GST control)

Q: And the binding signal (ELK1)?
A: 1.38 fold enrichment (6-mer frequency, TF over GST control)

Q: What about the binding signal (GABPA) of the same sequence?
A: 1.18 fold enrichment (6-mer frequency, TF over GST control)

Q: And the binding signal (ERG)?
A: 1.24 fold enrichment (6-mer frequency, TF over GST control)

Q: And the binding signal (ELF1)?
A: 1.31 fold enrichment (6-mer frequency, TF over GST control)

Q: What about the binding signal (EHF) of the same sequence?
A: 1.3 fold enrichment (6-mer frequency, TF over GST control)

Q: What about the binding signal (SPI1) of the same sequence?
A: 1.27 fold enrichment (6-mer frequency, TF over GST control)

Q: And the binding signal (SPIB)?
A: 1.31 fold enrichment (6-mer frequency, TF over GST control)

Q: What about the binding signal (ELK3) of the same sequence?
A: 1.31 fold enrichment (6-mer frequency, TF over GST control)

Q: And the binding signal (FEV)?
A: 1.2 fold enrichment (6-mer frequency, TF over GST control)

Q: What about the binding signal (ETV5) of the same sequence?
A: 1.25 fold enrichment (6-mer frequency, TF over GST control)

Q: And the binding signal (HSF1)?
A: 1.68 fold enrichment (6-mer frequency, TF over GST control)

Q: And the binding signal (SPIC)?
A: 1.28 fold enrichment (6-mer frequency, TF over GST control)

Q: And the binding signal (ELF4)?
A: 1.37 fold enrichment (6-mer frequency, TF over GST control)

Q: What about the binding signal (ELK4) of the same sequence?
A: 1.32 fold enrichment (6-mer frequency, TF over GST control)

Q: And the binding signal (ETV2)?
A: 1.37 fold enrichment (6-mer frequency, TF over GST control)

Q: And the binding signal (ELF3)?
A: 1.25 fold enrichment (6-mer frequency, TF over GST control)

Q: What about the binding signal (CRX) of the same sequence?
A: 2.25 fold enrichment (6-mer frequency, TF over GST control)

Q: What about the binding signal (ETV1) of the same sequence?
A: 1.33 fold enrichment (6-mer frequency, TF over GST control)
